{"source": "PubChem BioAssay (Tox21)", "note": "Results filed as inconclusive are left out. Calls of active or inactive are those of the source. Calls follow the shape of the dose curve; as a rule, active = well fitted activation curve with a large enough effect in the signal ratio in the repeat runs (not every such curve was filed as active); inconclusive = weak or mixed curves; inactive = flat fitted curve, though single readings scatter; the % refers to the signal ratio."}
{"assay": "qHTS assay to identify small molecule agonists of the TGF-beta/Smad signaling pathway (AID 1346859)", "settings": "SBE-bla HEK293T, TGF-beta/Smad beta-lactamase reporter, 5 h; series mostly up to 76.8 µM", "outline": "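Each well held 4,000 SBE-bla HEK 293T cells incubated overnight before compound addition; 5 hr later the cleavable FRET substrate went on for 2 hr at room temperature, and fluorescence was read at two emissions.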"}
{"smiles": "O=C(O)CCCc1ccc(N(CCCl)CCCl)cc1", "outcome": "inactive"}
{"smiles": "NNc1ccccc1", "outcome": "inactive"}
{"smiles": "Nc1nc(N)nc(NC2CC2)n1", "outcome": "inactive"}
{"smiles": "Sc1ccccc1", "outcome": "inactive"}
{"smiles": "CC(C)c1cccc(C(C)C)c1O", "outcome": "inactive"}
{"smiles": "COC(C)(C)CCCC(C)C/C=C/C(C)=C/C(=O)OC(C)C", "note": "(centres undefined)", "outcome": "inactive"}
{"smiles": "C=CCN=C=S", "outcome": "inactive"}
{"smiles": "O=P1(NCCCl)OCCCN1CCCl", "note": "(centres undefined)", "outcome": "inactive"}
{"smiles": "CNC(=O)Oc1cccc2ccccc12", "outcome": "inactive"}
{"smiles": "Nc1cc(Cl)cc(Cl)c1", "outcome": "inactive"}
{"smiles": "Cc1cc(O)ccc1Cl", "outcome": "inactive"}
{"smiles": "CCOC(=O)CC(SP(=O)(OC)OC)C(=O)OCC", "note": "(centres undefined)", "outcome": "inactive"}
{"smiles": "CC(=O)/C=C/c1ccccc1", "outcome": "inactive"}
{"smiles": "Cc1ccc(N)cc1", "outcome": "inactive"}
{"smiles": "Cl[C@H]1OCCO[C@@H]1Cl", "outcome": "inactive"}
{"smiles": "CCSC(=O)N1CCCCCC1", "outcome": "inactive"}
{"smiles": "CN(C)NC(=O)CCC(=O)O", "outcome": "inactive"}
{"smiles": "CC[N+](=O)[O-]", "outcome": "inactive"}
{"smiles": "Oc1ccc(Cl)cc1", "outcome": "inactive"}
{"smiles": "CN1C(=O)CCS(=O)(=O)C1c1ccc(Cl)cc1", "note": "(centres undefined)", "outcome": "inactive"}
{"smiles": "COP(=S)(OC)SCN1C(=O)c2ccccc2C1=O", "outcome": "inactive"}
{"smiles": "OCc1ccco1", "outcome": "inactive"}
{"smiles": "CCOP(=S)(OCC)Oc1ccc([N+](=O)[O-])cc1", "outcome": "inactive"}
{"smiles": "C=CC(=O)OCC(CC)CCCC", "note": "(centres undefined)", "outcome": "inactive"}
{"smiles": "CCOP(=S)(OCC)Oc1cc(C)nc(C(C)C)n1", "outcome": "inactive"}
{"smiles": "c1ccc2c(c1)CCCC2", "outcome": "inactive"}
{"smiles": "CC(=O)C1CCOC1=O", "note": "(centres undefined)", "outcome": "inactive"}
{"smiles": "CSc1nnc(C(C)(C)C)c(=O)n1N", "outcome": "inactive"}
{"smiles": "N#Cc1cccc(C#N)c1", "outcome": "inactive"}
